Compound activity from PubChem BioAssay.
The list is not random: actives were taken first. Their share in the collection is about 3.3%.
HTT cytoprotect: Huntington cell model cytoprotection by ATP luminescence. PC12 HTT-Q103 induced, cytoprotection, ATP luminescence, 40 h. Potency, µM (titrated, usually from 56.4 µM), hits mostly activators. 230,000 compounds, 0.14% hits. AID 1471; note: nearly all actives have a fitted effect of over 45% in size
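Stable PC12 Q103-GFP cells in serum-supplemented, phenol red-free DMEM; induction by tebufenozide at 100 nM final; compound dose series; cell viability quantified luminescently from ATP.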
PNC assembly inh: perinucleolar compartment assembly inhibition; AID 2417; activity change (PNC), negative = inhibition, % at 10 µM; 140,000 compounds, 3.1% hits; PC3M PTB-GFP, PNC prevalence imaging, 16 h; active compounds read low;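 active = readout at or below -70, meaning at least 70% loss of cells showing the perinucleolar compartment, a nuclear body marking cancer cells; inconclusive = readout between -30 and a set limit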
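Read-out is percentage of cells bearing a perinucleolar compartment, from automated 20x imaging of fixed, Hoechst-stained PC3M PTB-GFP cells. Cells were seeded 4 h, then exposed 16 h to compound (23 nl of library stock) in duplicate plates.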
NPSR antag: antagonists of human neuropeptide S receptor cAMP signaling | AID 1461 | Potency, µM (titrated, usually from 38.3 µM), actives largely listed as inhibitors | Q6W5P4 | CHO-NPSR cells, cAMP TR-FRET, antagonist mode | 220,000 compounds, 1% hits; note: nearly all actives have a fitted effect of over 50% in size
Target sequence (Q6W5P4 whole entry, looked up): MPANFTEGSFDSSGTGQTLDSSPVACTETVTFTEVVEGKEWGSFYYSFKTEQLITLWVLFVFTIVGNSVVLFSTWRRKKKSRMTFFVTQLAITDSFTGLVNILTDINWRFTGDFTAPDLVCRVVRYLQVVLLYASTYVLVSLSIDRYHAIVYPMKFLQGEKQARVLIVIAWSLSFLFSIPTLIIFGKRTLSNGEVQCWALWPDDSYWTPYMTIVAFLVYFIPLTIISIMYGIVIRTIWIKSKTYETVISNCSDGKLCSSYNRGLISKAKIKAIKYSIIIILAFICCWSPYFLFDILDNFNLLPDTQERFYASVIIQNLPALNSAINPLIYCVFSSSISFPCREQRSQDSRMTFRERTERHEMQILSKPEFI
12-hLO inh: 12-hLO (ALOX12) enzyme inhibition; P18054; purified 12-hLO, xylenol orange hydroperoxide absorbance; Potency, µM (titrated, usually from 57.1 µM), most hits filed as inhibitors; 150,000 compounds, 0.12% hits; AID 1452; note: nearly all actives have a fitted effect of over 55% in size
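Xylenol orange chromogenic assay: hydroperoxide from 12hLO oxidises Fe(II), giving red-shifted Fe(III)-XO absorbance. Conditions: 150 nM enzyme, 40 uM arachidonic acid, 25 mM Hepes pH 7.0, 0.01% Triton X-100, 30 min, room temperature.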
HTT aggregate: reduces HttQ103-GFP aggregates in PC12 cells; PC12 HttQ103-GFP aggregates, Acumen cytometry, 40 h; Potency, µM (series often up to 46.1 µM), hits mostly inhibitors; 220,000 compounds, 1.1% hits; AID 1688; note: nearly all actives have a fitted effect of over 60% in size
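Quantitative HTS on tebufenozide-induced (100 nM) PC12 cells stably expressing polyQ103 Huntingtin exon 1–GFP. Reduction of bright GFP aggregates, detected by laser scanning cytometry after lysis, identified actives across the titration.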
IMPase inh: IMPase inhibition in cells; P97697; CHO-M1 cells, IP1 accumulation, HTRF TR-FRET ratio; inhibition (IP1 accumulation), % at 46.1 µM; 120,000 tested, under 10 active; AID 901; active = well fitted curve in the direction sought with a large enough effect in the signal ratio, not every such curve was filed as active; inconclusive = small, poorly fitted or top-dose-only effect, or a change in a side signal; inactive = no such curve, though single readings can be large or run the other way; the % refers to the signal ratio;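 note: cells stimulated with carbachol in lithium chloride buffer; higher means more IMPase inhibition seen as more IP1 and lower FRET ratio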
Target sequence (P97697 whole entry, looked up): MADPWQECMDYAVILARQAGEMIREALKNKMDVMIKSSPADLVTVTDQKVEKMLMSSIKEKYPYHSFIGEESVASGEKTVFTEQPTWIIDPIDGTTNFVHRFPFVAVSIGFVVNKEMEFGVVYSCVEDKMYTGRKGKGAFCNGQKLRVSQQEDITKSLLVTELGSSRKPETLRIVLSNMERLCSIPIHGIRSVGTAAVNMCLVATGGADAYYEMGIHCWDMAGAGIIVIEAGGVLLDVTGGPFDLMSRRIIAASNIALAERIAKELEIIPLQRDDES
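The IP-One HTRF competitive assay in carbachol-stimulated CHO-M1 cells quantifies cellular IP1. Compounds spanned up to 46 uM final, and activity is expressed as AC50 from concentration-response fits of the ratio and donor data.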
Of the large screens only hits and unclear results are named; the others gave an inactive call. Unless noted, calls come from the whole dose curve; as a rule, active = well fitted curve in the direction sought with a large enough effect; inconclusive = small, poorly fitted or top-dose-only effect, or another doubt; inactive = no such curve, though single readings can be large; an effect the other way counts as inactive or inconclusive.

Cc1[nH]nc2c1C(c1ccccc1F)NC2=O (stereo not drawn)	PNC assembly inh -103
Cc1cc(C)n(-c2ccc(C(=O)OCC(=O)Nc3ccc(S(=O)(=O)N4CCOCC4)cc3)cc2)n1	PNC assembly inh -87
Cc1ccc2c(CC(=O)OCc3nc(N)nc(Nc4ccccc4C)n3)coc2c1	PNC assembly inh inconclusive
Cc1ccc(C)o1	none (no result: PNC assembly inh, NPSR antag, HTT aggregate, IMPase inh)
N#Cc1c(N)n[nH]c1-c1cc2c([nH]1)CCCC2	PNC assembly inh -100.0, HTT aggregate inconclusive
Cc1ccc(NC2=C/C(=N/S(=O)(=O)c3cccs3)c3ccccc3C2=O)cc1	PNC assembly inh -101, NPSR antag 10µM, HTT aggregate 3.5µM (no result: HTT cytoprotect, IMPase inh)
N#CC1=C(SCC(=O)NC2CC2)NC(=O)C(C#N)C12CCCCC2 (stereo not drawn)	none
COc1ccc(N2CCN(C(=O)c3cccc(Cn4cc(Cl)cn4)c3)CC2)cc1	PNC assembly inh -111.9
CCN(CC)CCCC(C)Nc1nc(C)cc(Nc2ccc3nc(C)cc(N)c3c2)n1 (stereo not drawn)	none (no result: PNC assembly inh, NPSR antag, HTT aggregate, IMPase inh)
CN1CCN(c2ccccc2NC(=O)Cc2cn(C)c3ccccc23)CC1	HTT aggregate 25µM
O=C(CN(C1CCCCC1)S(=O)(=O)c1ccc(Cl)cc1)NCc1ccncc1	PNC assembly inh -100
Cc1ccccc1SCc1noc(C(=O)NC(C)C)c1C(=O)O	PNC assembly inh -91
CC(C)CNS(=O)(=O)c1ccc(OCC(=O)Nc2ccc(F)cc2F)cc1	PNC assembly inh -82.7
CCOC(=O)CSC1=C(C#N)C(c2ccc(C)o2)CC(=O)N1 (stereo not drawn)	PNC assembly inh -85
O=C(NC(=S)Nc1ccccc1N1CCCC1)c1ccccc1[N+](=O)[O-]	IMPase inh inconclusive
Cc1cc(NC(=O)CCC(=O)N(CC(=O)NCC2CCCO2)c2ccc3c(c2)OCCO3)no1 (stereo not drawn)	none (no result: IMPase inh)
O=C[C@@H]1CCCN1C(=O)[C@@H]1CCCN1C(=O)OCc1ccccc1	none (no result: PNC assembly inh, NPSR antag, 12-hLO inh, HTT aggregate, IMPase inh)
CC(C)C(=O)OCC(=O)[C@@]12OC(C3CCCCC3)O[C@@H]1CC1C3CCC4=CC(=O)C=C[C@]4(C)C3[C@@H](O)C[C@@]12C (stereo partly drawn)	none (no result: PNC assembly inh, NPSR antag, 12-hLO inh, IMPase inh)
CC(C)NC(=O)c1onc(CSc2ccccc2F)c1C(=O)O	PNC assembly inh -84
COC(=O)c1cn(CCOc2ccc(C)cc2)c2ccccc12	PNC assembly inh -82.3
O=C(Cn1cnc([N+](=O)[O-])n1)N/N=C/c1ccccc1O	PNC assembly inh inconclusive, HTT aggregate 8.91µM
O=C1N2CCSC2=NC1(Nc1ccccn1)C(F)(F)F (stereo not drawn)	HTT aggregate inconclusive
CC1CCCCC1NC(=O)CSc1nnc(-c2ccccc2)n1N (stereo not drawn)	PNC assembly inh -122
O=C1N/C(=N/O)S/C1=C\c1ccccc1-n1cccn1	none (no result: PNC assembly inh, 12-hLO inh, IMPase inh)
CCOC(=O)N1CCN(S(=O)(=O)c2ccc(Br)s2)CC1	PNC assembly inh -90
COc1ccc(C(=O)NC=C2C(=O)OC(C)(C)OC2=O)cc1	none (no result: PNC assembly inh, 12-hLO inh, IMPase inh)
O=c1c2ccccc2nc2c3ccccc3c(NCCO)nn12	none (no result: PNC assembly inh, 12-hLO inh, IMPase inh)
COc1ccc(/C=C/C(=O)c2cc(O)ccc2O)cc1	HTT cytoprotect 5.01µM (no result: PNC assembly inh, NPSR antag, HTT aggregate, IMPase inh)
CC(Sc1ncc(C#N)c(N)n1)C(=O)Nc1ccccc1 (stereo not drawn)	PNC assembly inh -112
CCN1CCCC1CNC(=O)c1ccc(-n2c(=O)c(=O)[nH]c3ccccc32)cc1 (stereo not drawn)	none (no result: HTT cytoprotect, PNC assembly inh, NPSR antag, HTT aggregate, IMPase inh)
COc1ccc(C(=O)c2sc3nc(-c4ccccc4)ccc3c2N)cc1	HTT cytoprotect inconclusive (no result: IMPase inh)
COc1ccc(CN(Cc2cccnc2)C(=S)NCCc2ccccc2)cc1OC	PNC assembly inh -106, NPSR antag inconclusive, HTT aggregate inconclusive
CCN1CCN(CCC(=O)Nc2ccccc2OC)CC1	none
CCC(=O)N1CCN(c2ccc(NC(=O)c3cc4ccccc4o3)cc2Cl)CC1	PNC assembly inh inconclusive, NPSR antag inconclusive, HTT aggregate inconclusive
CCCC(=O)N1CCN(c2ccc(NC(=O)c3cc4ccccc4o3)cc2Cl)CC1	PNC assembly inh inconclusive, NPSR antag inconclusive, HTT aggregate 11µM
Cc1cn(C(=O)c2ccccc2)c(=S)n1-c1ccc(Cl)cc1	PNC assembly inh -100.0
